The values below come from PubChem BioAssay.

Assay [1] can be described thus: sensitizers of A549 cells to miR-34 induction, primary screen, imaging, A549 dox-inducible miR-34, nuclei and caspase counts (AID 1347080). The following applies: A549 miR-34 inducible, Hoechst nuclei count, 48 h.
Assay [2] can be described thus: survival rescue of mitochondrial mutant cells in low glucose, primary screen, MELAS cybrids, Rieske KO mouse fibroblasts, CellTiter-Glo (AID 1508586;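 active = mean z-score across replicates of 1.96 or higher in either the MELAS or the Rieske mutant cell line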;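 note: z relative to plate mean and SD of compound and empty wells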). For orientation: In ATP-based viability assays light output follows the ATP content of the culture.
Setting [3] is: stronger effect = lower value, cell number ratio, induced over uninduced.
Setting [4] is: measured here: relative caspase fold change +Dox/-Dox.
[5] abbreviates: measured here: total cells with miR-34 induction, stronger effect = lower value.
The mark [6] stands for this setting: measured here: total cells without miR-34 induction.
The mark [7] stands for this setting: MELAS cybrid survival, CellTiter-Glo 48 h, stronger effect = higher value.
The mark [8] stands for this setting: Rieske KO mouse fibroblast survival, CellTiter-Glo 72 h.

Activity calls are given as the source filed them.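 Rule for the calls, unless noted: active = compounds whose cell count with miR-34 switched on is under 0.7 times the count with it off; inactive = the rest.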
Note: test concentration not given here.

Consider `COc1cc(C2c3cc4c(cc3C(O[C@@H]3O[C@@H]5COC(C)O[C@H]5C(O)C3O)[C@H]3COC(=O)[C@H]23)OCO4)cc(OC)c1O` (stereo partly specified), for which the fold change in assay [1] (setting [3]) was 0.94 (inactive); in assay [1] (setting [4]), 1.28. In addition, the cell count in assay [1] (setting [5]) turned out to be 2100; in assay [1] (setting [6]), 2240. Further, the z-score in assay [2] (setting [7]) was -0.7 (inactive); in assay [2] (setting [8]), -0.559.

On to `CC1C=CC=CC=CC=CC=CC=CC=CC(OC2OC(C)C(O)C(N)C2O)CC2O[C@@](O)(CC(O)CC(O)C(O)CCC(O)CC(O)CC(=O)OC(C)C(C)C1O)CC(O)C2C(=O)O` (stereo partly specified), for which the fold change in assay [1] (setting [3]) was 0.819 (inactive); in assay [1] (setting [4]), 1.3. Further, the cell count is 6680 in assay [1] (setting [5]) and 8160 in assay [1] (setting [6]). Besides, the values for the z-score in assay [2] (setting [7]) and in assay [2] (setting [8]) were -0.196 (inactive) and 0.383, respectively.

Turning to `CCC1OC(=O)C(C)C(OC2C[C@@](C)(OC)C(O)C(C)O2)C(C)C(OC2OC(C)CC(N(C)C)C2O)[C@](C)(O)CC(C)CN(C)C(C)C(O)[C@]1(C)O` (stereo partly specified), the fold change in assay [1] (setting [3]) was 0.925 (inactive); in assay [1] (setting [4]), 0.82. For the same compound, the results for the cell count in assay [1] (setting [5]) and in assay [1] (setting [6]) were 8110 and 8770, respectively. Also, the z-score in assay [2] (setting [7]) was -0.213 (inactive); in assay [2] (setting [8]), 0.708.

As to `Nc1nc(=O)n(C2CSC(CO)O2)cc1F` (stereo unspecified), the fold change in assay [1] (setting [3]) is 0.88 (inactive); in assay [1] (setting [4]) it was 0.906. In addition, the cell count came out at 7840 in assay [1] (setting [5]) and 8920 in assay [1] (setting [6]). Further, the figures for the z-score in assay [2] (setting [7]) and in assay [2] (setting [8]) were -0.288 (inactive) and 0.564, respectively.

For `CN(C)c1cc(NC(=O)CNC(C)(C)C)c(O)c2c1C[C@H]1C[C@H]3C(N(C)C)C(=O)C(C(N)=O)=C(O)[C@@]3(O)C(=O)C1=C2O` (stereo partly specified), the values for the fold change in assay [1] (setting [3]) and in assay [1] (setting [4]) were 0.917 (inactive) and 1.11, respectively. Besides, the cell count in assay [1] (setting [5]) was found to be 8200; in assay [1] (setting [6]), 8950. Moreover, the figures for the z-score in assay [2] (setting [7]) and in assay [2] (setting [8]) were -0.43 (inactive) and 0.225, respectively.

On to `CN(C)C(CCOc1cccc2ccccc12)c1ccccc1` (stereo unspecified), for which the fold change in assay [1] (setting [3]) was 0.873 (inactive); in assay [1] (setting [4]), 1.7. The cell count in assay [1] (setting [5]) is 6850; in assay [1] (setting [6]), 7850. For the same compound, the z-score in assay [2] (setting [7]) was -0.416 (inactive); in assay [2] (setting [8]), 0.392.

With `O=C(c1cn(Cc2cncn2Cc2ccc(Br)cc2)cc1-c1cccc2ccccc12)N1CCOCC1`, the fold change was 0.999 (inactive) in assay [1] (setting [3]) and 0.553 in assay [1] (setting [4]). Moreover, the cell count is 3260 in assay [1] (setting [5]) and 3270 in assay [1] (setting [6]). In addition, the z-score in assay [2] (setting [7]) is -0.128 (inactive); in assay [2] (setting [8]) it was -1.26.

Regarding `NC(=O)N1CCC(CC(=O)N2CCC(C3c4ncc(Br)cc4CCc4cc(Cl)cc(Br)c43)CC2)CC1` (stereo unspecified), the results for the fold change in assay [1] (setting [3]) and in assay [1] (setting [4]) were 1.04 (inactive) and 0.678, respectively. Further, the cell count came to 5310 in assay [1] (setting [5]) and 5110 in assay [1] (setting [6]). Also, the values for the z-score in assay [2] (setting [7]) and in assay [2] (setting [8]) were -0.458 (inactive) and 0.637, respectively.

As to `Cc1ccc(S(=O)(=O)n2c(N)nc3ccccc32)cc1`, the fold change in assay [1] (setting [3]) is 1.01 (inactive); in assay [1] (setting [4]), 0.588. The cell count in assay [1] (setting [5]) was determined as 6490; in assay [1] (setting [6]), 6440. The z-score in assay [2] (setting [7]) was -0.425 (inactive); in assay [2] (setting [8]), -0.074.

With `CC(=O)c1cc([N+](=O)[O-])c(Sc2ccc(F)cc2F)s1`, the fold change in assay [1] (setting [3]) is 0.898 (inactive); in assay [1] (setting [4]), 0.374. Further, the values for the cell count in assay [1] (setting [5]) and in assay [1] (setting [6]) were 8140 and 9060, respectively. Moreover, the z-score in assay [2] (setting [7]) is -0.42 (inactive); in assay [2] (setting [8]), 0.533.

`O=C(NN=Cc1ccc(O)c(O)c1)c1cc2ccccc2cc1O`: the fold change in assay [1] (setting [3]) was 0.949 (inactive); in assay [1] (setting [4]) it was 0.497. In addition, the cell count in assay [1] (setting [5]) was 8120; in assay [1] (setting [6]) it was 8550. Also, the z-score in assay [2] (setting [7]) was -0.481 (inactive); in assay [2] (setting [8]), 0.559.

Take `CCOc1ccc2ccccc2c1C(=O)NC1C(=O)N2C(C(=O)O)C(C)(C)S[C@H]12` (stereo partly specified): the results for the fold change in assay [1] (setting [3]) and in assay [1] (setting [4]) were 1.19 (inactive) and 0.989, respectively. Further, the results for the cell count in assay [1] (setting [5]) and in assay [1] (setting [6]) were 8800 and 7400, respectively. In addition, the values for the z-score in assay [2] (setting [7]) and in assay [2] (setting [8]) were -0.279 (inactive) and -0.179, respectively.

`CCC1OC(=O)C(C)C(OC2C[C@@](C)(OC)C(O)C(C)O2)C(C)C(OC2OC(C)CC(N(C)C)C2O)[C@](C)(O)CC(C)C(=NOCOCCOC)C(C)C(O)[C@]1(C)O` (stereo partly specified): the fold change in assay [1] (setting [3]) was 0.909 (inactive); in assay [1] (setting [4]) it was 0.933. Further, the cell count in assay [1] (setting [5]) turned out to be 9240; in assay [1] (setting [6]), 10200. Besides, the z-score in assay [2] (setting [7]) was -0.34 (inactive); in assay [2] (setting [8]), 0.815.

With `CC(=O)O[C@]1(C(C)=O)CC[C@H]2[C@@H]3C[C@H](C)C4=CC(=O)C=C[C@]4(C)[C@@]3(F)[C@H](O)C[C@@]21C`, the fold change in assay [1] (setting [3]) was 0.862 (inactive); in assay [1] (setting [4]), 1.9. Moreover, the cell count in assay [1] (setting [5]) is 5370; in assay [1] (setting [6]), 6240. Moreover, the z-score was -0.0969 (inactive) in assay [2] (setting [7]) and -0.184 in assay [2] (setting [8]).

For the compound `CC(C)n1c(C=CC(O)CC(O)CC(=O)O)c(-c2ccc(F)cc2)c2ccccc21` (stereo unspecified), the fold change in assay [1] (setting [3]) is 1.12 (inactive); in assay [1] (setting [4]) it was 0.928. Also, the figures for the cell count in assay [1] (setting [5]) and in assay [1] (setting [6]) were 1580 and 1410, respectively. Besides, the z-score in assay [2] (setting [7]) was 0.699 (inactive); in assay [2] (setting [8]) it was -1.97.

As for `CC(C)CC(CC(=O)NO)C(=O)NC(Cc1ccc2ccccc2c1)C(=O)NC(C)C(=O)NCCN` (stereo unspecified), the values for the fold change in assay [1] (setting [3]) and in assay [1] (setting [4]) were 0.928 (inactive) and 0.561, respectively. The cell count stood at 8260 in assay [1] (setting [5]) and 8900 in assay [1] (setting [6]). Further, the figures for the z-score in assay [2] (setting [7]) and in assay [2] (setting [8]) were -0.492 (inactive) and -0.379, respectively.

With `NC(=O)c1cnc(NC2CCCCC2N)nc1Nc1cccc(-n2nccn2)c1` (stereo unspecified), the results for the fold change in assay [1] (setting [3]) and in assay [1] (setting [4]) were 0.82 (inactive) and 0.778, respectively. Besides, the cell count is 1580 in assay [1] (setting [5]) and 1920 in assay [1] (setting [6]). Besides, the results for the z-score in assay [2] (setting [7]) and in assay [2] (setting [8]) were -0.344 (inactive) and -1.57, respectively.

As for `OCC1OC(Oc2ccc(O)cc2)C(O)C(O)C1O` (stereo unspecified), the fold change in assay [1] (setting [3]) was 0.859 (inactive); in assay [1] (setting [4]), 1.01. The results for the cell count in assay [1] (setting [5]) and in assay [1] (setting [6]) were 7730 and 9000, respectively. Besides, the z-score is -0.228 (inactive) in assay [2] (setting [7]) and 0.468 in assay [2] (setting [8]).

Consider `OCC(CO)NC1C[C@@](O)(CO)C(O)C(O)C1O` (stereo partly specified), for which the fold change in assay [1] (setting [3]) was 0.838 (inactive); in assay [1] (setting [4]), 1.1. In addition, the cell count was determined as 8490 in assay [1] (setting [5]) and 10100 in assay [1] (setting [6]). In addition, the figures for the z-score in assay [2] (setting [7]) and in assay [2] (setting [8]) were -0.052 (inactive) and -0.122, respectively.

Take `CC1COC(Nc2ccc3ncnc(Nc4ccc(OCc5nccs5)c(Cl)c4)c3c2)=N1` (stereo unspecified): the fold change in assay [1] (setting [3]) is 0.841 (inactive); in assay [1] (setting [4]), 0.704. The results for the cell count in assay [1] (setting [5]) and in assay [1] (setting [6]) were 6940 and 8260, respectively. The z-score in assay [2] (setting [7]) was 0.156 (inactive); in assay [2] (setting [8]), -0.466.

As to `CC(C)=CCC[C@](C)(OC1OC(COC2OCC(O)C(O)C2O)C(O)C(O)C1O)C1CC[C@]2(C)[C@@H]1C(O)C[C@H]1[C@@]3(C)CCC(OC4OC(CO)C(O)C(O)C4O)C(C)(C)[C@@H]3CC[C@]12C` (stereo partly specified), the fold change in assay [1] (setting [3]) is 0.96 (inactive); in assay [1] (setting [4]), 0.422. For the same compound, the cell count in assay [1] (setting [5]) turned out to be 7600; in assay [1] (setting [6]) it was 7910. Moreover, the z-score was -0.238 (inactive) in assay [2] (setting [7]) and 0.0165 in assay [2] (setting [8]).
